According to PubChem BioAssay (NCI):
The panel holds about 83,000 compounds, 20% with a hit somewhere; the sample as a whole holds those more often.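 Testing used 96-well plates and a 48-hour single-concentration exposure. Example: -40 means 40% of the starting cells died.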 Values without a mark were called inactive. Active and inactive are the calls of the source. Rule for the calls: active = growth percent below 10; inactive = the rest.

Key:
Assay in all cases: NCI-60 one-dose screen, 48 h (100 = growth as untreated, 0 = no growth, -100 = all killed)
SK-MEL-2 melanoma = details: 10 µM unless noted
EKVX NSCLC = details: 10 µM unless noted
SN12C renal = details: 10 µM unless noted
UO-31 renal = details: 10 µM unless noted
TK-10 renal = details: 10 µM unless noted
ACHN renal = details: 10 µM unless noted
CAKI-1 renal = details: 10 µM
A498 renal = details: 10 µM unless noted
CCRF-CEM leukemia = details: 10 µM unless noted
MOLT-4 leukemia = details: 10 µM unless noted
SR leukemia = details: 10 µM unless noted
RPMI-8226 leukemia = details: 10 µM unless noted
OVCAR-5 ovarian = details: 10 µM unless noted
OVCAR-4 ovarian = details: 10 µM unless noted
SK-OV-3 ovarian = details: 10 µM unless noted
IGROV1 ovarian = details: 10 µM unless noted
OVCAR-3 ovarian = details: 10 µM unless noted
HS 578T breast = details: 10 µM unless noted
NCI/ADR-RES ovarian = details: 10 µM unless noted
OVCAR-8 ovarian = details: 10 µM unless noted

Row | Compound | growth (SK-MEL-2 melanoma) [%] | growth (EKVX NSCLC) | growth (SN12C renal) | growth (UO-31 renal) | growth (TK-10 renal) | growth (ACHN renal) | growth (CAKI-1 renal) | growth (A498 renal) | growth (CCRF-CEM leukemia) | growth (MOLT-4 leukemia) | growth (SR leukemia) | growth (RPMI-8226 leukemia) | growth (OVCAR-5 ovarian) [%] | growth (OVCAR-4 ovarian) | growth (SK-OV-3 ovarian) [%] | growth (IGROV1 ovarian) | growth (OVCAR-3 ovarian) | growth (HS 578T breast) | growth (NCI/ADR-RES ovarian) | growth (OVCAR-8 ovarian)
1 | Oc1ccc(-c2nnc(SCc3ccc(O)c4ncccc34)n2-c2ccccc2)cc1 | 38.1 | 7.56% (active) | 18.7% | -8.86% (active) | 34.3% | 8.27% (active) | 16.1% | 16% | 6.99% (active) | 12.5% | 37.3% | 15.5% | 34.6 | 10.2% | 18.7 | 8.1% (active) | 3.67% (active) | 39.8% | 8.08% (active) | –
2 | COC(=O)c1c(C(=O)OC)c2n(CC(=O)Nc3cccc4cccnc34)c3ccccc3n2c1C(=O)c1ccc(C)cc1 | 102 | 97.4% | 92.5% | 75.7% | 108% | 97.6% | 104% | 105% | 95.4% | 93.3% | 122% | – | 102 | 99.8% | 119 | 97.6% | 114% | 111% | 96% | 92.4%
3 | CCNCc1c(-c2cccc(OC(F)(F)F)c2)[nH]c2ccc(N3CCCC3)cc2c1=O | 42.3 | 88.1% | 28.2% | 31.9% | 90.5% | 34.4% | -9.12% (active) | -13.6% (active) | 7.62% (active) | 18.4% | 9.06% (active) | – | 24.5 | 49.8% | 34.2 | 22.6% | -6.81% (active) | 8.12% (active) | 9.42% (active) | 22.5%
4 | Cc1ccc(-c2cc(-c3cccc4ccccc34)n3c(n2)nc2ccccc23)cc1 | 105 | 78.7% | 61.2% | 37.9% | 69.1% | 24.8% | 23.1% | 52.5% | 37.5% | 4.63% (active) | – | 65.2% | 92.7 | 79.6% | 100 | 59.5% | – | 56.5% | 67.7% | 58.4%
5 | Cn1c2ccc(Br)cc2c2c3c(c4c5cc(F)ccc5oc4c21)C(=O)N(O)C3=O | 110 | 90.1% | 90.2% | 75.4% | 142% | 78% | 69.2% | 94.2% | 14.7% | 43% | – | 76.7% | 108 | 103% | 90.2 | 63.5% | – | 92.8% | 75.5% | 75.1%
6 | C#C[C@]1(O)CC[C@H]2[C@@H]3CC=C4c5sc(C6CCOCC6)nc5CC[C@]4(C)[C@H]3CC[C@@]21C | 94.6 | 84.2% | 82.9% | 83.9% | 113% | 88.2% | 84.5% | 96.9% | 52.3% | 38.3% | 58.6% | – | 88.6 | 89.7% | 104 | – | 94.2% | 66.9% | 80.6% | 83.8%
7 | C#C[C@]1(O)CC[C@H]2[C@@H]3CC=C4c5sc(-c6ccc(OC)cc6)nc5CC[C@]4(C)[C@H]3CC[C@@]21C | 53.8 | 76.8% | 84.2% | 18.9% | 78% | 59.8% | 64.4% | 56% | 26.8% | 7.24% (active) | 23.5% | – | 71.2 | 97.9% | 53.8 | 70.2% | 83.2% | 2.91% (active) | 83.8% | 84.6%
8 | Nc1nc(N)c2c(n1)NC(c1ccc(Cl)cc1)CC(c1ccc(Nc3nc(NCCO)nc(Nc4ccc(Cl)cc4)n3)cc1)=N2 (stereo unspecified) | 54.2 | 76.1% | 56.6% | 39.7% | 72.9% | 57.5% | 49.5% | 82.1% | 4.85% (active) | 3.59% (active) | – | -32.5% (active) | 84.8 | 34.6% | 100 | 37% | – | 55.7% | 56.5% | 17.6%
9 | O=S(=O)(Nc1cc(Cl)cc(Cl)c1)c1ccc(-c2cnc(C3CC3)o2)cc1 | 56.8 | 43.9% | 50.6% | 53% | 76.1% | 53.3% | 11.8% | 15.7% | 17.2% | 32.6% | 29.5% | – | 45.6 | 63.6% | 70.2 | 40.7% | 17.2% | 36.7% | 18.8% | 47%
10 | Cc1ccc(-c2nnc3sc(C4=Cc5ccccc5OC=C4)nn23)cc1 | 104 | 99.4% | 97.3% | 87.3% | 89.1% | 105% | 79.6% | 61.6% | 105% | 82.8% | – | 101% | 98 | 99.2% | 118 | 109% | – | 112% | 98.2% | 89.8%
11 | O=C(C[n+]1ccnc2ccccc21)c1ccc(O)c(O)c1 | 77.7 | 94.2% | 59.5% | 40.3% | 43.1% | 17.8% | 69.8% | 87.7% | 4.57% (active) | 11.6% | 7.3% (active) | – | 70.5 | 46.6% | 112 | 51.4% | 21.7% | 94.4% | 57.2% | 48.4%
12 | O=S(=O)(Nc1ccc(C2CC2)cc1)c1ccc(-c2cnc(C3CC3)o2)cc1 | 64.8 | 78.4% | 75% | 71.3% | 101% | 87.6% | 27.5% | 60% | 57.9% | 41.3% | 31.1% | – | 94.2 | 67.1% | 87 | 58.2% | 53.2% | 69% | 47.7% | 80.2%
13 | Cc1ccc(-c2cc(-c3ccc(N(C)C)cc3)n3c(n2)nc2ccccc23)cc1 | 16 | 57.9% | 62.8% | 41.8% | 61.1% | 49.3% | 59.3% | 15.6% | 54.8% | 38.9% | – | 36.2% | 109 | 60.9% | 81.3 | 86.2% | – | 83% | 56.7% | 54.2%
14 | N#C/C(=C\c1ccc(-c2ccc(F)cc2)o1)C(=O)Nc1ncc(Cc2ccc(Cl)cc2Cl)s1 | 68.9 | 9.87% (active) | -37.5% (active) | 2.72% (active) | -4.43% (active) | 8.96% (active) | 14.2% | 72.1% | 4.62% (active) | 30.8% | – | 25.3% | 26 | -40.3% (active) | 107 | -1.72% (active) | – | 10.7% | 6.32% (active) | 6.14% (active)
15 | C=C(C)[C@@H]1CC[C@]2(C)[C@H](CC=C3[C@@H]4CC(C)(C)CC[C@]4(C(=O)NCC#CCN4CCN(C)CC4)CC[C@]32C)[C@@]1(C)CCC#N | 94 | 81.6% | 76% | 60% | 83.9% | 78.5% | 30.7% | 84.1% | 48.9% | 19% | – | 42.4% | 89.8 | 70.6% | 94.5 | 54.3% | – | 71.7% | 62.5% | 85.9%
16 | COc1ccc(Oc2ccc(C3CC(c4cc(OC)c(OC)c(OC)c4)=NN3C(C)=O)cc2)cc1 (stereo unspecified) | 49 | 25.4% | 22.3% | 10.1% | 20% | 20.8% | 36.1% | 29.5% | 37.7% | 14.2% | 35.7% | – | 50.2 | 18% | 50.9 | 19.7% | 25.1% | 51.3% | 19.8% | 30.3%
